Data on 40 compounds can be found in PubChem BioAssay (Tox21).

Records with an inconclusive call do not appear. Activity calls are given as the source filed them. Calls follow the shape of the full dose curve.
% is scaled to controls: 0 for no effect and ±100 for the full control effect; potency is read from the fitted curve at half-maximal effect.

This assay in a line: Nuclear factor erythroid 2-related factor 2/antioxidant responsive element (Nrf2/ARE) small molecule agonists: luciferase reporter gene qHTS assay in human keratinocytes (AID 1919969). Also: nearly all actives have a fitted effect of over 35% in size. The following applies: KeratinoSens HaCaT ARE-luciferase, luminescence, 24 h; series mostly up to 92.4 µM; activity, positive = activation: at the top concentration. The text has this:
National Center for Advancing Translational Sciences [NCATS]
Division of Preclinical Innovation [DPI]
U.S. Environmental Protection Agency [EPA]
National Institutes of Environmental Health Sciences [NIEHS]
National Toxicology Program [NTP]
U.S. Food and Drug Administration [FDA]
Oxidative stress has been implicated in the pathogenesis of a variety of diseases ranging from cancer to neurodegeneration. The antioxidant response element (ARE) signaling pathway plays an important role in the amelioration of oxidative stress. The KeratinoSens (Givaudan, Switzerland) is an in vitro test method which quantifies luciferase induction as a measure of activation of Keap1-Nrf2-antioxidationt/electrophile response element (ARE) dependant pathway in HaCaT human keratinocytes stably transfected with a selectable plasmid. The KeratinoSens assay is a cell-based assay with a reporter cell line to detect potential skin sensitizers by their ability to induce the Nrf2/ARE-response. The activation of the report gene under culture conditions can be detected by ONE-Glo Luciferase Assay System (Promega, Madison, WI). This cell line has been used to screen the Tox21 10K compound library to identify agonists that induce oxidative stress. The cytotoxicity of the Tox21 compound library against the KS-ARE cell line was tested in parallel by measuring the cell viability using CellTiter- Fluor assay system (Promega, Madison, WI) in the same wells.
HaCaT derived cell line KeratinoSens were dispensed at 1,500 cells/5uL/well in 1536-well white wall/solid bottom plates using a Multidrop Combi (ThermoFisher Scientific, Waltham, MA) dispenser. After the assay plates were incubated at 37 C/5% CO2 for 5 h, 23 nL of compounds dissolved in DMSO, positive controls or DMSO only was transferred to the assay plate by a pintool workstation (Kalypsys, San Diego, CA). The plates were incubated at 37 C/5% CO2 for 23 h, followed by addition of 1uL/well of CellTiter-Fluor reagent into the assay plates using a Flying Reagent Dispenser (Aurora Discovery, San Diego, CA) for cell viability readout that measures cytotoxicity. After 1 h incubation at 37 C/5% CO2 the fluorescence intensity was measured using a ViewLux (PerkinElmer, Shelton, CT) plate reader. Then 4uL/well of One-Glo were added using a Flying Reagent Dispenser. After the plates were incubated at room temperature for 30 min, the luminescence intensity in the assay plates was measured using ViewLux plate reader.
In general terms: A reporter such as luciferase makes a cellular process visible.
As to `Nc1nc(N)nc(-c2cc(Cl)ccc2Cl)n1`, the “activity, positive = activation” value is -1.45% [at 42.5 µM] (inactive).
Same read-out and setting: then `CC(C)=CC1CC(C)CCO1` (stereo not given), with -5.9% (inactive); and `N=c1ccn2c(n1)O[C@H]1[C@H](O)[C@@H](CO)O[C@H]12`, with 3.36% (inactive).
The same measure, in the same setting: the same measure for `C[C@@H](CN1CC(=O)NC(=O)C1)N1CC(=O)NC(=O)C1`: 2.48% [at 42.5 µM] (inactive); for `Cc1ccc(C(=O)c2ccccc2)cc1`: 6.96% (inactive).
Same read-out and setting: then `CC(C)CCCC(C)NCCC(C)C` (stereo not given), with 1.26% [at 42.5 µM] (inactive).
On to `Cc1cc(O)ccc1N`, for which the Potency was 54.8 µM (active).
In the case of `CCCCCCOC(=O)C(C)C`, the “activity, positive = activation” value was -3.08% (inactive).
As to `CN(C)C(=O)Nc1ccc(Oc2ccc(Cl)cc2)cc1`, the “activity, positive = activation” value is 5.97% (inactive).
For `CC(C)=CCC[C@@](C)(O)[C@H]1CC=C(C)CC1`, the “activity, positive = activation” value was 8.65% [at 42.5 µM] (inactive).
Same read-out and setting: then `CCc1cccc(C)c1N(C(=O)CS(=O)(=O)O)C(C)COC` (stereo not given), with -1.46% (inactive); and `Nc1ccc(Oc2cccc(Oc3ccc(N)cc3)c2)cc1`, with -40.8% (inactive).
Still for that read-out and setting: the same measure for `CC(C)CCOC(=O)CC(C)C`: -3.37% (inactive).
Consider `c1ccc(C(O[C@H]2CCCN(CCc3ccc4c(c3)OCO4)C2)c2ccccc2)cc1`, for which the “activity, positive = activation” value is 1.45% [at 42.5 µM] (inactive).
Still for that read-out and setting: then `CC(C(=O)O)c1ccc2c(c1)Cc1cccnc1O2` (stereo not given), with -0.0287% [at 42.5 µM] (inactive).
In the case of `CCCCCCCCCC[N+](C)(C)[O-]`, the “activity, positive = activation” value was -7.04% (inactive).
Regarding `CCCCCCCCCCCC(=O)N(CC)CC`, the “activity, positive = activation” value was 28.4% (inactive).
Same read-out and setting: then `CCCCCCCCCCCl`, with -5.64% (inactive).
Still for that read-out and setting: the same measure for `Nc1c2c(nc3ccccc13)CCCC2O` (stereo not given): 1.41% [at 42.5 µM] (inactive); for `CC1c2ccccc2CN1NC(=O)c1ccc(Cl)c(S(N)(=O)=O)c1` (stereo not given): -2.8% [at 42.5 µM] (inactive).
Still for that read-out and setting: then `CC(C)Nc1cccnc1N1CCN(C(=O)c2cc3cc(NS(C)(=O)=O)ccc3[nH]2)CC1`, with -5.44% [at 42.5 µM] (inactive).
Take `C#CC(C)N(C)C(=O)Nc1ccc(Cl)cc1` (stereo not given): the “activity, positive = activation” value is 7.64% (inactive).
On the same count and under the same terms, the same measure for `CCCCCCCCCCCCC`: -14.4% (inactive); for `Clc1ccc2c(c1)CCc1cccnc1C2=C1CCNCC1`: -37.1% [at 42.5 µM] (inactive).
Same read-out and setting: then `NC(=O)C(c1ccccc1)(c1ccccc1)[C@@H]1CCN(CCc2ccc3c(c2)CCO3)C1`, with -2.24% [at 42.5 µM] (inactive); and `CC(=O)Nc1cccc(C)c1`, with -0.125% (inactive); and `C(=C/c1ccccc1)/c1ccccc1`, with 20.4% (inactive).
On to `CN1CC(=O)N/C1=N/C(=O)Nc1cccc(Cl)c1`, for which the “activity, positive = activation” value is 14.9% [at 42.5 µM] (inactive).
Consider `O=c1[nH]cnc2nc[nH]c12`, for which the “activity, positive = activation” value is 0.249% [at 42.5 µM] (inactive).
For the compound `O=C(O)/C=C/c1ccc(/C=C/C(=O)O)cc1`, the “activity, positive = activation” value was 0.329% [at 42.5 µM] (inactive).
Same read-out and setting: then `c1ccc(C[P+](c2ccccc2)(c2ccccc2)c2ccccc2)cc1`, with 5.39% (inactive); and `Nc1ccccc1S(=O)(=O)c1ccccc1`, with -8.31% (inactive); and `CC(C)(C)NCC(O)c1cc(O)cc(O)c1` (stereo not given), with -0.253% [at 42.5 µM] (inactive).
For the compound `O=C(Oc1ccccc1C(=O)O)c1ccccc1O`, the “activity, positive = activation” value is -2.73% [at 42.5 µM] (inactive).
Still for that read-out and setting: then `Nc1ccc(S(=O)(=O)O)c(N)c1`, with 2.44% (inactive); and `C[C@H](CCC(=O)NCC(=O)O)[C@H]1CC[C@H]2[C@@H]3[C@H](O)C[C@@H]4C[C@H](O)CC[C@]4(C)[C@H]3C[C@H](O)[C@]12C`, with 15.8% (inactive); and `OC[C@@H](O)[C@H](O)[C@@H](O)[C@@H](O)CO`, with -10.8% (inactive).
On the same count and under the same terms, the same measure for `O=C1CCCCCCCCCCCCCC1`: 16.9% (inactive); for `CC1(C)S[C@@H]2[C@H](NC(=O)C(C(=O)O)c3ccccc3)C(=O)N2[C@H]1C(=O)O` (stereo not given in full): -0.142% [at 42.5 µM] (inactive).
In the case of `CCNC(=O)C1CC(C)CCC1C(C)C` (stereo not given), the “activity, positive = activation” value is -5.81% (inactive).
